The whole screen tested about 320,000 compounds, of which about 50 (0.02%) were called active. Shown is part of a subset that was picked to be rich in actives. Values without a mark were called inactive.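 The calls were made as follows: active = GFP response relative to DMSO above a set limit, near screen average plus 3 SD (cut at about 150% in these data); inconclusive = fewer than 70 cells counted for the yeast strain; inactive = the rest.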

This assay can be described thus: yeast AGP1-GFP level changes, GLN3 branch – cell-based, multiplex flow cytometry, S. cerevisiae, MLPCN library, primary screen (AID 2066).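 Also: median GFP channel fluorescence of the gated AGP1 strain per well.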 The following applies: 3 h, at 10 µM, active compounds read high, GFP as percent of DMSO wells.
Turning to `O=C1[C@@H]2C(c3cccnc3)=NO[C@@H]2C(=O)N1c1ccc(Cl)cc1Cl`, the GFP response vs DMSO is 112%.

Take `CC(C)(C)c1ccc(C(=O)N2CCN(CCNC(=O)C(=O)Nc3ccc(F)cc3)CC2)cc1`: the GFP response vs DMSO is 100%.

As for `Cc1ccc(C)c(C(=O)COC(=O)Cn2[nH]c(=O)c3ccccc3c2=O)c1`, the GFP response vs DMSO was 101%.

`O=C(NCc1ccc(F)cc1)C1CCN(C(=O)Nc2ccc(F)cc2)CC1`: the GFP response vs DMSO is 96.4%.

With `O=C(CSc1cccc[n+]1[O-])NCCCc1ccccc1`, the GFP response vs DMSO was 101%.

Take `Cn1nnnc1SCC(=O)Nc1cccc(S(=O)(=O)N2CCCCC2)c1`: the GFP response vs DMSO was 77.3%.

Take `Cc1ccc(NC(=O)CSc2nn3c(=O)c(C)nnc3s2)cc1Cl`: the GFP response vs DMSO is 93.9%.

As to `CCCCn1nc(C(=O)N2CCc3ccccc32)c2ccccc2c1=O`, the GFP response vs DMSO is 98.5%.

In the case of `Cc1oc(C(N)=O)cc1COc1ccc(C(N)=O)cc1`, the GFP response vs DMSO is 101%.

On to `COc1ccc(-c2nnc(NC(=O)CS(=O)(=O)c3ccc(Cl)cc3)o2)c(OC)c1`, for which the GFP response vs DMSO was 100%.

As for `Cc1ccc(NC(=O)Cn2cnc3c(OCc4ccccc4)ncnc32)cc1C`, the GFP response vs DMSO was 91%.

For the compound `Cc1ccc(S(=O)(=O)Nc2ccc3c(c2)C(=O)N([C@H](C)CO)C[C@@H](C)[C@@H](CN(C)C(=O)Nc2cccc4ccccc24)O3)cc1`, the GFP response vs DMSO is 96.4%.

As to `O=C(COC(=O)c1cc(S(=O)(=O)N2CCOCC2)ccc1F)NC1CC1`, the GFP response vs DMSO is 91.4%.

`CCC(C)n1c(-c2cc(OC)c(OC)c(OC)c2)nc2nc3ccccc3nc21` (centres undefined): the GFP response vs DMSO is 101%.

Regarding `COc1ccc(NC2=CC(=S)NC(C)(C)C2)cc1`, the GFP response vs DMSO is 99.9%.

For the compound `O=c1cc(Cl)c2ccccc2n1-c1ccccc1`, the GFP response vs DMSO is 103%.

For `CCCCN(C(=O)c1ccc2ccccc2c1)c1c(N)n(CCCC)c(=O)[nH]c1=O`, the GFP response vs DMSO was 92.5%.

For `O=C(Nc1ccc(F)cc1)C1CCCN(S(=O)(=O)c2ccc(-n3cnnn3)cc2)C1` (centres undefined), the GFP response vs DMSO is 102%.

On to `CC(C)c1ccc(NC(=O)CCN2C(=O)c3ccc([N+](=O)[O-])cc3C2=O)cc1`, for which the GFP response vs DMSO is 111%.

With `CC1(C)C(=O)C2(CCCCC2)C(=O)OC1c1cccs1` (centres undefined), the GFP response vs DMSO was 103%.

`CN(C)C(CNC(=O)c1ccc(OCc2cn3ccccc3n2)cc1)c1ccco1` (centres undefined): the GFP response vs DMSO was 97.7%.

With `N#C/C=C/N1CCN(Cc2ccc3c(c2)OCO3)CC1`, the GFP response vs DMSO is 93%.

Consider `Cc1ccc2c(=O)cc(C(=O)NCCc3ccc(S(N)(=O)=O)cc3)oc2c1C`, for which the GFP response vs DMSO is 93.5%.

As to `O=C1CCC/C=C/C[C@@H](CC(=O)N(CCO)Cc2ccccc2)C(=O)NC[C@H](c2ccccc2)O1`, the GFP response vs DMSO is 96.8%.

Regarding `O=C(CCc1[nH]c2ccccc2c1Sc1ccccc1)N(CCO)CCO`, the GFP response vs DMSO is 99.2%.

Take `COc1ccc(-c2cc(C(F)(F)F)nc(S(C)(=O)=O)n2)cc1OC`: the GFP response vs DMSO is 106%.

With `COc1cc(NC(=O)CCNC(=O)Cn2ccc3ccccc3c2=O)cc(OC)c1OC`, the GFP response vs DMSO is 104%.

As for `CC(C)N1C(=O)N(c2ccccc2)C(C)(O)CC1(C)C` (centres undefined), the GFP response vs DMSO was 99.2%.

Take `CN(C)N(C)C(=O)C(O)(c1ccccc1)c1ccccc1`: the GFP response vs DMSO was 109%.

As for `O=C(O)CCCCOn1ccnc1`, the GFP response vs DMSO was 91.2%.

With `CC1=CC=CN2C1=NC(=O)CC2(C)C(=O)N(CC(=O)NC1CCCC1)c1ccccc1C` (centres undefined), the GFP response vs DMSO was 99.9%.

For `COc1ccc(/C(C)=N/N2CCOCC2)c(O)c1`, the GFP response vs DMSO was 104%.

Turning to `Cc1ccc(C(=O)Nc2ccn(C)n2)cc1`, the GFP response vs DMSO is 102%.

As to `CN(C)S(=O)(=O)c1cc(C(=O)Nc2ccn(C)n2)c(Cl)cc1Cl`, the GFP response vs DMSO was 1300% [may fluoresce green] (active).

As for `CCN1C(=O)N[C@@H](c2ccccc2)[C@H](C(C)=O)[C@H]1C`, the GFP response vs DMSO is 81.1%.

For `CCOc1ccc(S(=O)(=O)N2CCC(C(=O)NCC(=O)Nc3cccc(Cl)c3C)CC2)cc1`, the GFP response vs DMSO was 93.8%.

Turning to `Cc1ccc2cc(C)c(N3CCC(C)CC3)nc2c1`, the GFP response vs DMSO is 108%.

With `CCCN(CC1CC1)C(=O)COC(=O)c1ccc(C)cc1O`, the GFP response vs DMSO was 99.2%.

As to `CC(C)C[C@H](NC(=O)NCCc1ccc(Cl)cc1)C(=O)O`, the GFP response vs DMSO is 99.6%.

Take `Cc1ccccc1OCC(=O)NNC(=O)c1ccc(-n2cncn2)c([N+](=O)[O-])c1`: the GFP response vs DMSO is 106%.

Regarding `CC(Sc1nnc(Cc2ccc([N+](=O)[O-])cc2)o1)C(N)=O` (centres undefined), the GFP response vs DMSO was 97.7%.

Regarding `CC(=O)C[C@H](O)CC(=O)[C@@H]1OC(=O)[C@@H](C)C/C=C\Cc2ccccc21`, the GFP response vs DMSO was 98.2%.

With `N/C(=N\OC(=O)CC1CCCCC1)c1ccccc1`, the GFP response vs DMSO is 93.2%.

Consider `O=[N+]([O-])c1cc(S(=O)(=O)N2CCCC2)ccc1NN=C1CCCC1`, for which the GFP response vs DMSO was 102%.

As for `O=C(Nc1nccs1)c1cc(S(=O)(=O)N2CCOCC2)c(Cl)cc1Cl`, the GFP response vs DMSO was 100%.

For `CCC(C)(C)NC(=O)C(c1ccc(O)cc1)N(Cc1ccco1)C(=O)CCC(=O)Nc1ccccn1` (centres undefined), the GFP response vs DMSO is 100%.

Take `CCc1ccc(-c2cc3c(=O)n(CC(=O)NCCCN4CCN(Cc5ccccc5)CC4)nc(C)n3n2)cc1`: the GFP response vs DMSO is 102%.

`O=C(c1cccc(F)c1)N1CCN(c2ccc([N+](=O)[O-])c3cccnc23)CC1`: the GFP response vs DMSO is 90.5%.

As to `O=C1c2ccncc2C(=O)N1C1CCCCC1`, the GFP response vs DMSO is 111%.

For the compound `Cc1ccc(S(=O)(=O)NCC(=O)N(CC(=O)NCC2CCCO2)c2cccc(F)c2)cc1` (centres undefined), the GFP response vs DMSO was 114%.

For the compound `CC(=O)c1c(C)[nH]c(C(=O)COc2ccc3c(C)cc(=O)oc3c2)c1C`, the GFP response vs DMSO is 110%.

For the compound `C/C(CC(=O)NCc1ccc(Cl)cc1)=N\NC(=O)COc1ccc(C)cc1Br`, the GFP response vs DMSO was 105%.

Turning to `CCN1/C(=C\c2ccc3ccccc3[n+]2CC)Sc2cc(C)ccc21`, the GFP response vs DMSO was 189% [may fluoresce green] (active).

Regarding `O=C(CCCOc1ccccc1)NNC(=O)c1ccc(Cl)cc1`, the GFP response vs DMSO was 109%.
